About 2,000 (36%) of roughly 5,500 compounds were called active. Not shown: some 18% with an inconclusive outcome. Rule as the data show it: active = normalized growth mostly below about 0.91 (no sharp cut-off); inconclusive = no clear call, values can overlap the other calls; inactive = mostly above about 0.92. The list shows a part of the results.
Test: chemical genetic growth profiling, strain panel (AID 1159580);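 also: tested at 20 µM; growth read once vehicle control cultures reached saturation at 30 °C; 1 = growth at the plate median or of vehicle wells; lower values mean less growth of the strain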
Details: S. cerevisiae deletion strains, growth OD
[1] = locus YJR075W, strain HOC1, active compounds read low
[2] = locus YMR307W, strain GAS1, active compounds read low
[3] = locus YNL322C, strain KRE1, active compounds read low

Measured: normalized growth

COC(=O)C(O)[C@H]1C(C)(C)[C@@H](OC(C)=O)[C@@H]2CC3=C4CC(=O)O[C@@H](c5ccoc5)[C@]4(C)CCC3[C@@]1(C)C2=O (stereo not given in full)
inactive: locus YBR021W, strain FUR4, active compounds read low 0.99 | locus YBR229C, strain ROT2, active compounds read low 0.996 | locus YCL029C, strain bik1, active compounds read low 1.02 | locus YDL035C, strain GPR1, active compounds read low 0.994 | locus YDL074C, strain BRE1, active compounds read low 0.941 | locus YDL101C, strain DUN1, active compounds read low 1.01 | locus YDL185W, strain tfp1, active compounds read low 1.01 | locus YDL192W, strain arf1, active compounds read low 0.986 | locus YDR101C, strain arx1, active compounds read low 1.01 | locus YDR162C, strain NBP2, active compounds read low 0.963 | locus YDR318W, strain mcm21, active compounds read low 0.989 | locus YDR388W, active compounds read low 1 | locus YDR502C, strain sam2, active compounds read low 1 | locus YER110C, active compounds read low 1 | locus YER155C, strain BEM2, active compounds read low 1.01 | locus YER167W, strain BCK2, active compounds read low 0.986 | locus YGL078C, strain dbp3, active compounds read low 1.01 | locus YGL086W, strain mad1, active compounds read low 0.979 | locus YGL248W, strain PDE1, active compounds read low 0.992 | locus YGR135W, strain pre9, active compounds read low 0.97 | locus YGR252W, strain gcn5, active compounds read low 0.989 | locus YHR079C, strain IRE1 (second series), active compounds read low 1 | locus YHR094C, strain hxt1, active compounds read low 1 | locus YHR129C, strain ARP1, active compounds read low 0.989 | locus YHR200W, strain rpn10, active compounds read low 1 | locus YIL066C, strain RNR3, active compounds read low 0.981 | locus YIL073C, strain SPO22, active compounds read low 1 | locus YIL125W, strain kgd1, active compounds read low 1.01 | locus YIR030C, strain dcg1, active compounds read low 1.01 | locus YJL095W, strain BCK1, active compounds read low 0.915 | locus YJL134W, strain LCB3, active compounds read low 0.995 | locus YJL168C, strain set2, active compounds read low 0.995 | locus YJL187C, strain SWE1 (second series), active compounds read low 0.993 | locus YJR043C, strain POL32, active compounds read low 1.02 | [1] 0.995 | locus YKL009W, strain mrt4, active compounds read low 1.01 | locus YKL068W, active compounds read low 1 | locus YKL085W, strain MDH1 (second series), active compounds read low 0.995 | locus YKL085W, strain MDH1, active compounds read low 0.995 | locus YKL190W, strain CNB1, active compounds read low 0.998 | locus YKR001C, strain vps1, active compounds read low 0.977 | locus YLR039C, strain RIC1, active compounds read low 0.764 | locus YLR058C, strain SHM2, active compounds read low 0.99 | locus YLR102C, strain apc9, active compounds read low 0.993 | locus YLR262C, strain YPT6, active compounds read low 0.805 | locus YLR268W, strain sec22, active compounds read low 0.983 | locus YLR330W, strain CHS5, active compounds read low 0.992 | locus YLR371W, strain rom2, active compounds read low 0.982 | locus YLR418C, strain cdc73, active compounds read low 0.906 | locus YML016C, strain PPZ1, active compounds read low 0.994 | locus YML032C, strain rad52, active compounds read low 1 | locus YML124C, strain tub3, active compounds read low 1 | locus YMR078C, strain ctf18, active compounds read low 0.983 | locus YMR223W, strain ubp8, active compounds read low 0.99 | [2] 0.76 | locus YNL067W, strain RPL9B, active compounds read low 0.991 | locus YNL233W, strain BNI4, active compounds read low 0.984 | locus YNL250W, strain rad50, active compounds read low 1.02 | locus YNL271C, strain bni1, active compounds read low 0.998 | locus YNL298W, strain CLA4, active compounds read low 1.01 | locus YNL307C, strain MCK1, active compounds read low 0.991 | [3] 1 | locus YNR052C, strain pop2, active compounds read low 0.99 | locus YOL012C, strain htz1 0.744 | locus YOL147C, strain pex11, active compounds read low 1 | locus YOR061W, strain CKA2, active compounds read low 0.997 | locus YOR069W, strain VPS5, active compounds read low 0.996 | locus YOR136W, strain idh2, active compounds read low 1.01 | locus YOR144C, strain elg1, active compounds read low 1 | locus YOR184W, strain ser1, active compounds read low 0.965 | locus YOR316C, strain cot1, active compounds read low 1.01 | locus YPL055C, strain LGE1, active compounds read low 1.01 | locus YPR119W, strain clb2, active compounds read low 1 | locus YPR141C, strain kar3, active compounds read low 0.992 | locus YPR163C, strain tif3, active compounds read low 1 | locus YPR167C, strain met16, active compounds read low 1 | strain wtn01, active compounds read low 0.995

CC(=O)NC1C(O)OC(COS(=O)(=O)O)C(OC2OC(C(=O)O)C(OC3OC(CO)C(OC4OC(C(=O)O)C(O)C(O)C4OS(=O)(=O)O)C(OS(=O)(=O)O)C3NS(=O)(=O)O)C(O)C2OS(=O)(=O)O)C1O (stereo not given)
inactive: locus YAL021C, strain ccr4, active compounds read low 0.991 | locus YAL026C, strain drs2, active compounds read low 0.974 | locus YAL030W, strain snc1, active compounds read low 0.988 | locus YBL061C, strain skt5, active compounds read low 0.964 | locus YBR009C, strain hhf1, active compounds read low 0.989 | locus YBR023C, strain chs3, active compounds read low 0.971 | locus YBR171W, strain sec66, active compounds read low 0.957 | locus YBR231C, strain swc5, active compounds read low 0.991 | locus YBR279W, strain paf1, active compounds read low 0.981 | locus YCL011C, strain gbp2, active compounds read low 0.976 | locus YCL016C, strain dcc1, active compounds read low 0.971 | locus YCL061C, strain MRC1, active compounds read low 0.978 | locus YCL069W, strain vba3, active compounds read low 0.976 | locus YCR088W, strain abp1, active compounds read low 0.974 | locus YDL005C, strain med2, active compounds read low 0.978 | locus YDL040C, strain nat1, active compounds read low 0.973 | locus YDR001C, strain nth1, active compounds read low 0.976 | locus YDR069C, strain doa4, active compounds read low 0.978 | locus YDR137W, strain rgp1, active compounds read low 0.92 | locus YDR159W, strain sac3, active compounds read low 0.992 | locus YDR195W, strain ref2 0.965 | locus YDR297W, strain sur2, active compounds read low 0.981 | locus YDR334W, strain swr1, active compounds read low 0.96 | locus YDR335W, strain msn5, active compounds read low 0.978 | locus YDR392W, strain spt3, active compounds read low 0.979 | locus YEL003W, strain gim4, active compounds read low 0.978 | locus YEL037C, strain rad23, active compounds read low 0.978 | locus YEL061C, strain CIN8 (second series), active compounds read low 0.976 | locus YER015W, strain faa2, active compounds read low 0.986 | locus YER016W, strain bim1, active compounds read low 0.982 | locus YER111C, strain swi4, active compounds read low 0.968 | locus YER155C, strain BEM2 (second series), active compounds read low 0.975 | locus YFR010W, strain ubp6, active compounds read low 0.968 | locus YGL167C, strain pmr1, active compounds read low 0.97 | locus YGL173C, strain kem1, active compounds read low 0.966 | locus YGL227W, strain vid30, active compounds read low 0.975 | locus YGL240W, strain doc1, active compounds read low 0.996 | locus YGL253W, strain hxk2, active compounds read low 0.994 | locus YHR013C, strain ard1, active compounds read low 0.947 | locus YHR027C, strain rpn1, active compounds read low 0.979 | locus YHR142W, strain chs7, active compounds read low 0.957 | locus YJL092W, strain hpr5, active compounds read low 0.976 | locus YJL095W, strain BCK1 (second series), active compounds read low 0.979 | locus YJL115W, strain asf1, active compounds read low 0.967 | locus YJL129C, strain trk1, active compounds read low 0.986 | locus YJL154C, strain vps35, active compounds read low 0.974 | locus YJL164C, strain tpk1, active compounds read low 0.979 | locus YJL166W, strain qcr8, active compounds read low 0.982 | locus YJL187C, strain SWE1, active compounds read low 0.978 | locus YKL160W, strain elf1, active compounds read low 0.976 | locus YKR026C, strain gcn3, active compounds read low 0.978 | locus YKR091W, strain srl3, active compounds read low 0.984 | locus YLL001W, strain dnm1, active compounds read low 0.975 | locus YLL026W, active compounds read low 0.981 | locus YLL041C, strain sdh2, active compounds read low 0.982 | locus YLR027C, strain aat2, active compounds read low 0.982 | locus YLR221C, strain rsa3, active compounds read low 0.969 | locus YLR258W, strain gsy2, active compounds read low 0.986 | locus YLR262C, strain YPT6 (second series), active compounds read low 0.977 | locus YLR320W, strain mms22, active compounds read low 0.977 | locus YLR342W, strain FKS1, active compounds read low 0.98 | locus YLR357W, strain rsc2, active compounds read low 0.964 | locus YLR370C, strain arc18, active compounds read low 0.966 | locus YLR384C, strain iki3, active compounds read low 0.963 | locus YML120C, strain ndi1, active compounds read low 0.981 | locus YMR058W, strain fet3, active compounds read low 0.987 | locus YMR125W, strain sto1, active compounds read low 0.981 | locus YMR129W, active compounds read low 0.983 | locus YMR205C, strain PFK2, active compounds read low 0.982 | locus YMR231W, strain pep5, active compounds read low 0.967 | locus YNL071W, strain lat1, active compounds read low 0.983 | locus YNL209W, strain ssb2, active compounds read low 0.975 | locus YNL248C, strain rpa49, active compounds read low 0.98 | locus YNL322C, strain KRE1 (second series), active compounds read low 0.989 | locus YNR049C, strain mso1, active compounds read low 0.987 | locus YOR001W, strain rrp6, active compounds read low 0.97 | locus YOR070C, strain gyp1, active compounds read low 0.978 | locus YOR080W, strain dia2, active compounds read low 0.969 | locus YOR083W, strain WHI5, active compounds read low 0.986 | locus YOR106W, strain vam3, active compounds read low 0.984 | locus YOR265W, strain rbl2, active compounds read low 0.972 | locus YOR270C, strain vph1, active compounds read low 0.952 | locus YOR290C, strain snf2, active compounds read low 0.961 | locus YPL051W, strain arl3, active compounds read low 0.977 | locus YPL078C, strain atp4, active compounds read low 0.97 | locus YPL106C, strain sse1, active compounds read low 0.97 | locus YPL240C, strain hsp82, active compounds read low 0.982

O=c1onc2n1-c1cc(Br)ccc1OC2
active: locus YNL153C, strain GIM3, active compounds read low 0.763
inactive: locus YAL013W, strain DEP1, active compounds read low 0.994 | locus YAL040C, strain CLN3, active compounds read low 0.991 | locus YCL061C, strain MRC1 (second series), active compounds read low 1.01 | locus YDR363W, strain ESC2, active compounds read low 0.995 | locus YER002W, strain NOP16, active compounds read low 1 | locus YGR078C, strain PAC10, active compounds read low 0.952 | [1] 1 | locus YMR263W, strain SAP30, active compounds read low 1.01 | [2] 0.989 | locus YNL175C, strain NOP13, active compounds read low 1 | locus YNL197C, strain WHI3, active compounds read low 1.02 | locus YNL224C, strain SQS1, active compounds read low 1 | [3] 0.998 | locus YOR083W, strain WHI5 (second series), active compounds read low 0.882 | locus YPL241C, strain CIN2, active compounds read low 1
